Results from article PMC5540273 (PLoS ONE, 2017).

Assays:
Conditions in all cases: concentration: 1 μM, replicates: in singlicate; n = 1
PDGFRB = test system: PDGFRB
PDPK1 = test system: PDPK1
PFTAIRE2 = test system: PFTAIRE2
PFTK1 = test system: T1, PFTK1
T1 construct: gene CDK14

PHKG1 = test system: PHKG1
PHKG2 = test system: PHKG2
PIK3C2B = test system: PIK3C2B
PIK3C2G = test system: PIK3C2G
PIK3CA = test system: PIK3CA
PIK3CB = test system: PIK3CB
PIK3CD = test system: PIK3CD
PIK3CG = test system: PIK3CG
PIK4CB = test system: T2, PIK4CB
T2 construct: gene PI4KB

PIKFYVE = test system: PIKFYVE
PIM1 = test system: PIM1
PIM2 = test system: PIM2
PIM3 = test system: PIM3
PIP5K1A = test system: PIP5K1A
PIP5K1C = test system: PIP5K1C
PIP5K2B = test system: PIP5K2B
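Also: KINOMEscan kinase panel screen.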

Structure (SMILES)	%Inh (PDGFRB) [%]	%Inh (PDPK1) [%]	%Inh (PFTAIRE2) [%]	%Inh (PFTK1) [%]	%Inh (PHKG1) [%]	%Inh (PHKG2) [%]	%Inh (PIK3C2B) [%]	%Inh (PIK3C2G) [%]	%Inh (PIK3CA) [%]	%Inh (PIK3CB) [%]	%Inh (PIK3CD) [%]	%Inh (PIK3CG) [%]	%Inh (PIK4CB) [%]	%Inh (PIKFYVE) [%]	%Inh (PIM1) [%]	%Inh (PIM2) [%]	%Inh (PIM3) [%]	%Inh (PIP5K1A) [%]	%Inh (PIP5K1C) [%]	%Inh (PIP5K2B) [%]
Fc1cccc(COc2ccc(Nc3ncnc4nn5ccccc5c34)cc2Cl)c1 [GW689066]	13	0	4	0	2	0	0	0	0	41	0	0	0	0	0	0	0	40	43	7
CC(C)(C)OC(=O)NC1CCCN(c2cc(-c3ccc4c(N)n[nH]c4c3)nc(N)n2)C1 (stereo not drawn) [GSK2286096]	14	84	18	0	0	0	0	0	0	0	0	19	1	0	9	0	5	0	7	19
C[C@H]1CC[C@@H](C(=O)Nc2ccccc2)CN1c1cc(-c2ccc3c(N)n[nH]c3c2)nc(N)n1 [GSK2283293]	11	25	15	11	0	0	0	0	0	0	0	0	0	0	13	0	0	0	19	24
COC(=O)c1cccc(NC(=O)NCCNc2ccnc(Nc3ccc(F)cc3)n2)c1 [GSK1379883]	51	5	9	18	0	0	4	0	9	0	0	8	0	1	0	0	0	34	56	5
Nc1nccc2scc(-c3ccc4c(c3)CCN4C(=O)Cc3cc(F)ccc3F)c12 [GSK2587663]	35	0	15	15	4	0	0	0	0	0	0	0	0	0	0	0	0	0	49	13
CS(=O)(=O)CCNCc1nc(-c2ccc3ncnc(Nc4ccc(OCc5cccc(F)c5)c(Cl)c4)c3c2)cs1.Cl [GW583340]	12	0	12	16	0	0	37	0	0	0	29	0	26	0	20	0	8	1	38	0
Cl.c1ccc(Cn2ccc3cc(Nc4ncnc5ccccc45)ccc32)cc1 [GW275568]	35	22	28	29	0	23	31	3	14	0	0	21	24	0	27	1	23	0	34	6
CN1c2ccc(-c3ccc(C(=O)NCCO)cc3)cc2-c2[nH]ncc2S1(=O)=O	11	17	0	0	0	41	0	8	0	0	10	0	0	0	10	5	24	0	41	0
CSc1ccc(NC2=C(c3ccccc3Cl)C(=O)NC2=O)cc1 [SB-342411]	31	80	20	25	0	25	0	17	0	3	0	0	0	0	0	0	0	0	33	0
Fc1cccc(COc2ccc(Nc3ncnc4sc(-c5ccc[nH]5)cc34)cc2Cl)c1 [GW707818]	19	5	22	23	0	12	0	7	0	1	0	0	0	0	20	0	14	29	46	0
CCc1nc(-c2cccc(N(C)S(=O)(=O)c3ccccc3)c2)c(-c2ccnc(Nc3ccc(N4CCN(C(C)=O)CC4)nc3)n2)s1 [GSK1645895]	32	0	25	20	0	0	0	0	0	0	0	4	10	0	17	0	11	0	0	0
Cl.O=S(=O)(c1cccc(F)c1)c1ccc(Nc2ncnc3cc(Br)sc23)cc1Cl [GSK306886]	46	0	24	21	0	0	28	0	0	0	21	5	6	0	14	0	0	9	70	3
COc1ccc(Nc2nccc(N3CCC(NC(=O)Nc4ccc5c(c4)OCO5)C3)n2)cc1 (stereo not drawn) [GSK1379745]	24	27	11	7	0	9	9	0	0	0	5	0	14	14	9	0	0	11	51	40
Cn1ccc2ncnc(Oc3ccc(NC(=O)Nc4cccnc4)c(Cl)c3)c21	99.7	0	10	0	15	0	6	19	4	3	8	7	0	0	1	0	0	0	1	35
N#Cc1ccc(Oc2ccc(Nc3ncnc4cc[nH]c34)cc2Cl)cc1	31	1	11	17	5	18	0	28	5	11	36	0	0	7	20	6	29	0	0	11
CNc1nccc(-c2c(-c3ccc(F)cc3)ncn2CCCN2CCOCC2)n1 [SB-222516]	4	0	9	0	0	0	0	3	0	6	0	0	20	0	0	0	81	6	17	0
CN1CCC(n2cnc(-c3ccc(F)cc3)c2-c2ccnc(NC3CCNCC3)n2)CC1 [SB-229482]	29	0	17	0	0	16	0	0	0	37	0	34	31	40	1	0	2	0	0	0
COc1cc2ncnc(Nc3ccc(OCc4ccccc4Br)c(Cl)c3)c2cc1OC.Cl [GI261590]	0	0	4	29	3	0	0	0	0	45	0	0	0	28	0	0	15	34	56	11
Clc1ccc(-c2cc(-c3c[nH]nc3-c3ccccn3)ccn2)cc1 [GW681251]	62	0	1	0	0	0	0	0	0	0	0	0	4	0	0	30	0	16	79	22
Cc1ccc(O)cc1Nc1cc(C(F)(F)F)nc2ccc(-c3ccncc3)cc12 [GW630823]	10	0	34	5	14	5	0	15	1	0	0	0	0	0	4	3	11	0	0	0
Cc1ccc(C)c(NC(=O)NCCNc2ccnc(Nc3ccc(F)cc3)n2)c1 [GSK1379878]	6	0	10	0	0	0	0	0	0	0	0	0	0	0	0	0	0	41	48	15
